Source: PubChem
PINK1 expr mod: PINK1 expression modulation; PINK1 immunofluorescence, high-content cytometry, 24 h; Potency, µM (doses to about 76.6 µM), for the others: at the top dose activation (PINK1 increase), hits mostly activators; 0.2% of 410,000 active; AID 624263; active means well fitted activation curve with a large enough effect; inconclusive means small, poorly fitted or top-dose-only effect; cell line not stated here; further: % of control where 0% means no effect; nearly all actives have a fitted effect of over 65% in size
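Cells are seeded, rested 12 hours, then given compound at five concentrations or DMSO for 24 hours. After fixation, blocking and antibody staining, PINK1 amount and mitochondrial localization are scored; CCCP serves as control.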
SW480 rereplic: induces DNA re-replication in SW480 colon adenocarcinoma cells; SW480 DNA re-replication, Hoechst DNA content imaging, 48 h; 1.8% of 340,000 active; Potency, µM (series often up to 46.1 µM), without a hit: top-dose re-replication activation, usual class: activators; further: % of control where 0% means no effect; nearly all actives have a fitted effect of over 55% in size
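DNA re-replication was detected as more nuclei of elevated Hoechst intensity after 48 hr exposure to compound (23 nL pinned per well of 250 cells).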
KB-V1 cytotox: KB-V1 MDR subline cytotoxicity; KB-V1 MDR cells viability, CellTiter-Glo, 72 h; Potency, µM (titrated, usually from 46.1 µM), most hits filed as cytotoxic; 3.4% of 400,000 active; further: on the % scale 0 is the no-effect control and ±100 the full control effect; nearly all actives have a fitted effect of over 60% in size
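Cytotoxicity toward P-gp-expressing KB-V1 cells was determined as loss of CellTiter-Glo luminescence after 72 h at 37 degrees C. Compounds were tested in quantitative HTS format across a concentration range, with curves fitted to normalized data.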
12-LOX inh: blocks human arachidonate 12S-lipoxygenase | Potency, µM (doses to about 108 µM), inactives show at the highest dose activity change, negative = inhibition, most hits filed as inhibitors | 1.1% of 580,000 active | AID 1671190 | P18054 | purified 12hLO, xylenol orange hydroperoxide absorbance; further: on the % scale 0 is the no-effect control and ±100 the full control effect
Target sequence (P18054 whole entry, looked up): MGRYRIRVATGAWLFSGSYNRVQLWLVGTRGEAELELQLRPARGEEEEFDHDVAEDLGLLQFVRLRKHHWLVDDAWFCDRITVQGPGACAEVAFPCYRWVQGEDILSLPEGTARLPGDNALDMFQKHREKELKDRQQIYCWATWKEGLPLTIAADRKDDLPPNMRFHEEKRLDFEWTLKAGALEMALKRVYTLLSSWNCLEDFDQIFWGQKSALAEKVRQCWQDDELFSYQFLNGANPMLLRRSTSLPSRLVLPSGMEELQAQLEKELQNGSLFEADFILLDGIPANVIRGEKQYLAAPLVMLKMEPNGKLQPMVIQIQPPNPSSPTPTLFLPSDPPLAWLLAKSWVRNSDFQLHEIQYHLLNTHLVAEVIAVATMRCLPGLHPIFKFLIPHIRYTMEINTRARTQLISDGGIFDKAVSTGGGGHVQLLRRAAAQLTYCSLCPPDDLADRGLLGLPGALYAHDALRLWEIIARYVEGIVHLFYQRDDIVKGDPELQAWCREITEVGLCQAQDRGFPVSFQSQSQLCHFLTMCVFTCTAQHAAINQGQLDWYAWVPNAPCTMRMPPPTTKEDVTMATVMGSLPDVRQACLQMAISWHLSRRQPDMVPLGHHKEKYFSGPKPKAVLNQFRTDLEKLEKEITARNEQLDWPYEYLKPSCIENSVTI
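Hydroperoxide product was detected by ferrous iron/xylenol orange as the 573 to 405 nm absorbance ratio. Arachidonic acid at 40 uM (final) was turned over for 30 min at room temperature by 150 nM human 12hLO, pH 7.0 Hepes buffer, after 15 min compound preincubation.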
KB-3-1 cytotox: KB-3-1 parental cell cytotoxicity. KB-3-1 viability, CellTiter-Glo ATP luminescence, 72 h. Potency, µM (doses to about 46.1 µM), usual class: cytotoxic. 1.4% of 400,000 active. AID 1347075; further: on the % scale 0 is the no-effect control and ±100 the full control effect; nearly all actives have a fitted effect of over 60% in size
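Screening of KB-3-1 cells (DMEM, 10% FBS, phenol-red free) ran from lowest to highest compound concentration; after 72 h at 37 °C viability was read luminescently and curves fitted.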
MCF10A rerep: induces DNA re-replication in MCF 10a normal breast cells; MCF 10A DNA re-replication, Hoechst nuclear intensity, 48 h; Potency, µM (top dose mostly 46.1 µM), for inactives: top-dose activity, positive = re-replication, hits mostly activators; 2.9% of 350,000 active; AID 624296; further: % of control where 0% means no effect; nearly all actives have a fitted effect of over 50% in size
* = called active by the depositor; [ ] = remark or other dose. Shown are actives, neighbours in structure and some others; about 5.8% of the full set was active somewhere. Unless noted, the call rests on the fitted dose curve; in most records, active means well fitted curve in the direction sought with a large enough effect; inconclusive means small, poorly fitted or top-dose-only effect, or another doubt; inactive means no such curve, though single readings can be large; an effect the other way counts as inactive or inconclusive. Potency means the concentration at half of the fitted maximal effect.

Results for O=S(=O)(c1cc(F)ccc1F)N1CCN(Cc2ccc3c(c2)CCO3)CC1 ?
12-LOX inh: -7%

What do the screens show for `FC(F)(F)c1cc(Cl)c2nnc(SCc3cccc(Br)c3)n2c1`?
12-LOX inh: 25%

How did O=C(CC1C=CCC1)NCCc1ccccn1 (configuration not stated) do in these assays?
12-LOX inh: 31%

Results for CC(Oc1ccc(F)cc1)C(=O)Nc1ccc(N2CCOCC2)cc1N1CCOCC1 (configuration not stated) ?
PINK1 expr mod: 3%; SW480 rereplic: -27%; KB-V1 cytotox: inactive; 12-LOX inh: -13%; KB-3-1 cytotox: inactive; MCF10A rerep: -13%

How did Brc1ccc(CSc2nnc(-c3cnccn3)n2Cc2ccco2)cc1 do in these assays?
PINK1 expr mod: 4%; SW480 rereplic: 8%; KB-V1 cytotox: 9.2µM*; 12-LOX inh: -19%; KB-3-1 cytotox: inconclusive; MCF10A rerep: inconclusive

How did Cc1c2ccncc2cc2c1[nH]c1ccccc12 do in these assays?
PINK1 expr mod: -4%; SW480 rereplic: 23µM*; KB-V1 cytotox: inconclusive; 12-LOX inh: 0%; KB-3-1 cytotox: inconclusive; MCF10A rerep: 16µM*

Results for CCCNS(=O)(=O)c1ccc(CCC(=O)N2CCN(c3ccc(F)cc3)CC2)cc1 ?
PINK1 expr mod: -1%; SW480 rereplic: -3%; KB-V1 cytotox: 9.2µM*; 12-LOX inh: -12%; KB-3-1 cytotox: inconclusive; MCF10A rerep: 24%

Results for Cc1ccc(Nc2c(-c3ccco3)nc3ccc(C)cn23)cc1 ?
PINK1 expr mod: 1%; KB-V1 cytotox: inactive; 12-LOX inh: -14%; KB-3-1 cytotox: inactive

What do the screens show for `Nn1c(SCc2c(F)cccc2F)nnc1-c1ccccn1`?
PINK1 expr mod: -1%; SW480 rereplic: 7.3µM*; KB-V1 cytotox: inactive; 12-LOX inh: 216%; KB-3-1 cytotox: inactive; MCF10A rerep: 2%

How did CC(C)(O)C#Cc1ccc(C(=O)N2CCCC(CNS(=O)(=O)c3cccs3)C2)o1 (configuration not stated) do in these assays?
PINK1 expr mod: 0%; SW480 rereplic: 21µM*; KB-V1 cytotox: inactive; 12-LOX inh: -8%; KB-3-1 cytotox: inactive; MCF10A rerep: 9%

Results for O=C(NNC(=O)C1CCN(S(=O)(=O)c2cccc(C(F)(F)F)c2)CC1)C1CC1 ?
PINK1 expr mod: 2%; SW480 rereplic: -5%; KB-V1 cytotox: inactive; 12-LOX inh: 9%; KB-3-1 cytotox: inactive; MCF10A rerep: 9%

Results for C=C(C)Cc1c(C)c(C#N)c2nc3ccccc3n2c1N1CCCCC1 ?
PINK1 expr mod: 10%; SW480 rereplic: -6%; KB-V1 cytotox: 3.7µM*; 12-LOX inh: 52%; KB-3-1 cytotox: inactive; MCF10A rerep: inconclusive

How did FC(F)(F)c1cccc(CN2CCC(c3cc(-c4cccs4)n[nH]3)CC2)c1 do in these assays?
PINK1 expr mod: 9%; SW480 rereplic: inconclusive; KB-V1 cytotox: inconclusive; 12-LOX inh: inconclusive; KB-3-1 cytotox: inconclusive; MCF10A rerep: 13µM*

Results for O=C(c1cc2ccccc2oc1=O)N1CCCc2ccccc21 ?
12-LOX inh: 0%

Results for CCOc1cc(C(=O)N2N=C(C)CC2(O)C(F)(F)F)ccc1OC(F)F (configuration not stated) ?
12-LOX inh: 25%

Results for COc1cccc(C(=O)N2CCC3(CC2)NC(=O)N(c2cccc(F)c2)N3)c1OC ?
12-LOX inh: 3.2µM*

How did CN(CC(=O)NC(=O)NCc1ccccc1)Cc1ccc(C(F)(F)F)cc1 do in these assays?
12-LOX inh: -4%

What do the screens show for `CNC(=O)c1ccc(/C=C/C(=O)N(Cc2ccsc2)C2CC2)cc1`?
12-LOX inh: 2%

Results for COc1ccc(NC(=O)c2cc3n(n2)C(C(F)(F)F)CC(c2ccc4c(c2)OCO4)N3)cc1OC (configuration not stated) ?
PINK1 expr mod: 15%[38.3 µM]; SW480 rereplic: inconclusive; KB-V1 cytotox: 16µM*; KB-3-1 cytotox: inactive; MCF10A rerep: 2%

How did COc1ccc(/C=C2/CCn3c2nc2cc(Cl)ccc2c3=O)cc1O do in these assays?
12-LOX inh: 1.8µM*

Results for COc1cccc(/C=N/n2c(N)c(S(=O)(=O)c3cccs3)c3nc4ccccc4nc32)c1 ?
SW480 rereplic: 3%; KB-V1 cytotox: inactive; 12-LOX inh: -5%; KB-3-1 cytotox: inactive; MCF10A rerep: 17%

How did C(=C\c1ccccc1)/CN1CCN(c2ncnc3c2oc2ccccc23)CC1 do in these assays?
PINK1 expr mod: -1%[38.3 µM]; SW480 rereplic: 19%; KB-V1 cytotox: 3.7µM*; 12-LOX inh: -16%; KB-3-1 cytotox: inconclusive; MCF10A rerep: 79%

How did CC(=O)Nc1ccc2c(c1)n(C)c(=O)n2C do in these assays?
PINK1 expr mod: inconclusive; SW480 rereplic: -5%; KB-V1 cytotox: inactive; 12-LOX inh: 27%; KB-3-1 cytotox: inactive; MCF10A rerep: -3%

How did Cc1ccc(CNC(=S)Nc2ccc3c(c2)c(=O)n(C)n3Cc2cccc(C(F)(F)F)c2)cc1 do in these assays?
PINK1 expr mod: 1%; KB-V1 cytotox: inactive; 12-LOX inh: 18µM*; KB-3-1 cytotox: inactive

Results for CCCOc1ccc([C@@H]2C3CN(C(=O)OCC)CC=C3C(C#N)=C(N)C2(C#N)C#N)cc1OC (some centres not stated) ?
PINK1 expr mod: 14%[38.3 µM]; SW480 rereplic: 11%; KB-V1 cytotox: inactive; 12-LOX inh: inconclusive; KB-3-1 cytotox: inactive; MCF10A rerep: 13%

Results for O=C(Nc1ccccc1)c1ccc(-c2ccc(Br)cc2)o1 ?
PINK1 expr mod: -1%; SW480 rereplic: inconclusive; KB-V1 cytotox: inactive; 12-LOX inh: -1%; KB-3-1 cytotox: inactive; MCF10A rerep: 21µM*

What do the screens show for `Cc1ccc(C(=O)N(Cc2ccco2)C2CC2)o1`?
12-LOX inh: -53%

What do the screens show for `COCCN1Cc2c(sc(C)c2C)N(C(=O)c2ccccc2)C1`?
PINK1 expr mod: 0%; SW480 rereplic: 5%; KB-V1 cytotox: inconclusive; 12-LOX inh: 19%; KB-3-1 cytotox: inactive; MCF10A rerep: inconclusive

What do the screens show for `O=C(CC(=O)c1ccncc1)c1ccccc1`?
PINK1 expr mod: -2%; SW480 rereplic: -7%; KB-V1 cytotox: 18µM*; 12-LOX inh: -14%; KB-3-1 cytotox: inactive; MCF10A rerep: -3%
